Measurements as given in ChEMBL document CHEMBL3988442, “University of Dundee, Small-Polar-MMV Screening Library” (2021).

Legend:
[1] = target: T1, Aspartate--tRNA(Asp/Asn) ligase (Mycobacterium tuberculosis (strain ATCC 25618 / H37Rv)) (UniProt P9WFW3); test: Assay for Asp RNA synthetase-1 from Mycobacterium tuberculosis; type: functional; parameters: scale not given: direction of the effect not stated beside the values; settings: 30 µM; note: in the data most compounds retested in dose-response had high values
T1 sequence (whole entry): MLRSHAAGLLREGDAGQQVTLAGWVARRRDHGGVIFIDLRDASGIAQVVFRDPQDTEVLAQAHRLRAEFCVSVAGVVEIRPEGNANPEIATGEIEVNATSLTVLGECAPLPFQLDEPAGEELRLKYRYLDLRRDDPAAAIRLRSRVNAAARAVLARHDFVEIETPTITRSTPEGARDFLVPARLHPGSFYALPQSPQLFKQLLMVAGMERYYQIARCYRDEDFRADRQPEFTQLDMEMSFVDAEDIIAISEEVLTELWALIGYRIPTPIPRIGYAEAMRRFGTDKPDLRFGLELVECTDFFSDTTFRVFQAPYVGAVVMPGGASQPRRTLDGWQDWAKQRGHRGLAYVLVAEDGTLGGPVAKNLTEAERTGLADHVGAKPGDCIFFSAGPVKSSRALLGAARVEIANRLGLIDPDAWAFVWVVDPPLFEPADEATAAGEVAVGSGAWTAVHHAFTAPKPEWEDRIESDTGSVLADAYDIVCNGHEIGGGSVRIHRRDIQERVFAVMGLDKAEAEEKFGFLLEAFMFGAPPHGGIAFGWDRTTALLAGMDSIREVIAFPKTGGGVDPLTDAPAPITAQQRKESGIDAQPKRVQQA

[2] = target: Shiga toxin 2 (Escherichia coli O157:H7) (UniProt P09385+P09386); test: E. coli 0.157:H7 Shiga Toxin SOP - stx2 screening assay; type: functional; parameters: scale not given: direction of the effect not stated beside the values; settings: 30 µM

| SMILES | Percent Effect [1] | Percent Effect [2] |
| --- | --- | --- |
| CNC(=O)C1Cn2ccnc2C2(CCN(CCF)CC2)O1 (centres undefined) | 2.17% | -8.7% |
| Cc1cnn(CC2CN(CC(=O)Nc3sccc3C#N)CCO2)c1 (centres undefined) | -2.83% | 27.5% |
| Cc1cc(CNC(=O)C2CCCCN2C(=O)OC(C)(C)C)no1 (centres undefined) | 0.607% | 10.5% |
| Fc1ccc(CN2CCC(c3n[nH]c4nccnc34)CC2)cc1F | 0.372% | -8.59% |
| Nc1nc(C2CCN(C(=O)c3cscn3)CC2)cs1 | 2.54% | -10.9% |
| CCOc1ncccc1NC(=O)N1CCN(c2cccc(C)c2C)CC1 | 1.92% | 38.1% |
| CO[C@H]1CCN(Cc2cnn(C)c2)[C@@H]2CN(Cc3cccnc3)C[C@H]12 | 3.14% | -40.9% |
| CCOCC(O)CN1CCN(C(=O)c2ccccc2Cl)CC1 (centres undefined) | -4.21% | 24.8% |
| O=C(Nc1ccc(F)cc1)N1C[C@H]2C[C@H](C(=O)N3CCOCC3)[C@@H](C1)O2 | 0.452% | -11.7% |
| CCc1nc(NCCCOC)c2c(n1)c(C)nn2C | -8.39% | -21.6% |
| Cc1nc(C)n(CC2CN(CCOc3ccccc3F)CCO2)n1 (centres undefined) | -0.955% | 9.47% |
| CN(Cc1cccc(F)c1)C(=O)CN1CCCCC1Cn1cncn1 (centres undefined) | 5.47% | -9.64% |
| CC(Cn1cccn1)NC(=O)N1CCN(Cc2cccs2)CC1 (centres undefined) | -5.57% | -23.7% |
| COCCN1CCN(CCCS(=O)(=O)c2ccccc2)CC1C (centres undefined) | -4.25% | -5.54% |
| CC(C)Cc1noc(CN2CCN(CCO)CC2)n1 | -3.95% | 25.7% |
| Cc1nn(C)cc1-c1cc(C(F)(F)F)c2c(C)nn(CC(=O)O)c2n1 | 4.84% | 34.1% |
| CN(Cc1cnn(C)c1)C(=O)NCc1nnc2n1CCC2 | -10.2% | 4.62% |
